Bioassay records (PubChem)
Shown are actives, neighbours in structure and some others; about 8.3% of the full set was active somewhere.
Gal4-VP16 FLuc – VP16 counterscreen qHTS for inhibitors of ROR gamma transcriptional activity | Drosophila S2 Gal4-VP16 UAS-luciferase, luminescence, 20 h | Potency, µM (highest dose often 53.6 µM), usual class: inhibitors | 3.5% of 310,000 active;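 also: Gal4-VP16 expression switched on by copper sulfate through the metallothionein promoter; nearly all actives have a fitted effect of over 50% in size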
MCF10A rerep – A quantitative high throughput screen for small molecules that induce DNA re-replication in MCF 10a normal breast cells; MCF 10A DNA re-replication, Hoechst nuclear intensity, 48 h; Potency, µM (series often up to 46.1 µM), most hits filed as activators; 2.9% of 350,000 active; AID 624296, 2012; also: nearly all actives have a fitted effect of over 50% in size
SW480 rerep – A quantitative high throughput screen for small molecules that induce DNA re-replication in SW480 colon adenocarcinoma cells; SW480 DNA re-replication, Hoechst DNA content imaging, 48 h; 1.8% of 340,000 active; AID 624297, 2012; Potency, µM (titrated, usually from 46.1 µM), usual class: activators; also: nearly all actives have a fitted effect of over 55% in size
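Hoechst fluorescence of nuclei (405 nm excitation, 500-530 nm emission) measured by plate-scanning imager after 48 hr compound exposure at 37 C; re-replication scored as increased number of nuclei with elevated intensity.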
BCR signal inh – qHTS Assay to Find Inhibitors of Chronic Active B-Cell Receptor Signaling; ABC-DLBCL IkBa-CBG/CBR reporter, luminescence ratio, 4 h; Potency, µM (titrated, usually from 46.1 µM), most hits filed as inhibitors; 0.05% of 340,000 active; active = well fitted inhibition curve with a large enough effect in the signal ratio, with a control signal flat, not every such curve was filed as active; inconclusive = small, poorly fitted or top-dose-only effect, or effect the other way, or a change in a side signal; the % refers to the signal ratio
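Concentration-response series (up to 46 uM) were applied to TMD8 dual-reporter cells for 4 h at 37C with doxycycline. Green/red ratio, after filter-overlap correction, defined %Activity; red signal alone was normalised to basal cells and zero luminescence.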
Giardia killer – Small Molecules that selectively kill Giardia lamblia: qHTS. Giardia lamblia trophozoite viability. 0.15% of 340,000 active. AID 540267, 2011. activity change, % at 7.66 µM, hits read low; in the data active = activity change below about -80%; inconclusive = between about -30% and that limit;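 also: parasites exposed to compound for two days anaerobically before the ATP read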
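Each well holds 100 Giardia trophozoites and compound. After two days (48 hrs) at 37 deg C in anaerobic conditions, ATP is quantified by luminescence.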
RORgamma inh – qHTS for inhibitors of ROR gamma transcriptional activity; Nuclear receptor ROR-gamma (Mus musculus), P51450; Drosophila S2 Gal4-RORgamma UAS-luciferase reporter, 20 h; Potency, µM (titrated, usually from 53.6 µM), actives largely listed as inhibitors; 5.4% of 310,000 active; AID 2551, 2010; also: nearly all actives have a fitted effect of over 60% in size
Target sequence (P51450 whole entry, looked up, the tested form may be a part): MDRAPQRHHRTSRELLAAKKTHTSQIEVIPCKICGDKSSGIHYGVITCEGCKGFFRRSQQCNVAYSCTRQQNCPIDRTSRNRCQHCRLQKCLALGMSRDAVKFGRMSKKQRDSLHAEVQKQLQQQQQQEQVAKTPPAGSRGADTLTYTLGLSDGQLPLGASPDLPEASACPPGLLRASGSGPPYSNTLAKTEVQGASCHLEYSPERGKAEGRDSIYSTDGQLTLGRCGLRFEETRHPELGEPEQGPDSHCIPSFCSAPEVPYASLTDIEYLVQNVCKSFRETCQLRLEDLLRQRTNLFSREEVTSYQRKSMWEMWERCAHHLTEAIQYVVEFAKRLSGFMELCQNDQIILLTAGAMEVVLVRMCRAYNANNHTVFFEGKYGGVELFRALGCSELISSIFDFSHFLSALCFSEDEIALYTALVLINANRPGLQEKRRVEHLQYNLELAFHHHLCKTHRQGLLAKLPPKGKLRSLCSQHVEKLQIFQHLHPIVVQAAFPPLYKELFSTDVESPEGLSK
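Drosophila S2 cells stably expressing Gal4-DBD/mouse RORγ fusion under metallothionein promoter plus UAS-luciferase; compound 1 h, then 700 uM CuSO4 induction for 20 h at ambient temperature; inhibition read as reduced luminescence.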
Large screens that a line does not name were inactive. Unless noted, calls follow the shape of the dose curve; as a rule, active = well fitted curve in the direction sought with a large enough effect; inconclusive = small, poorly fitted or top-dose-only effect, or another doubt; inactive = no such curve, though single readings can be large; an effect the other way counts as inactive or inconclusive.

CC(C)(C)c1ccc(Cn2c(=O)cnc3ccccc32)cc1	Gal4-VP16 FLuc inconclusive, MCF10A rerep 14.6µM, SW480 rerep inconclusive, BCR signal inh inconclusive, RORgamma inh 22.4µM
NC(=O)C1CCCN(C(=O)CNC(=O)C23CC4CC(CC(C4)C2)C3)C1 (stereo not drawn)	none (no result: Gal4-VP16 FLuc, RORgamma inh)
COc1cc(-c2nccc3cc4c(cc23)OCO4)cc(OC)c1OC	MCF10A rerep 15µM, SW480 rerep 5.8µM (no result: Gal4-VP16 FLuc, BCR signal inh, RORgamma inh)
COc1ccc(NC(=O)/C=C/c2ccc(OC(F)F)cc2)cn1	MCF10A rerep 21µM, SW480 rerep inconclusive
O=[N+]([O-])c1cc(Br)c(Nc2ccccc2)c([N+](=O)[O-])c1	Gal4-VP16 FLuc 13µM, MCF10A rerep inconclusive, SW480 rerep inconclusive, BCR signal inh inconclusive, RORgamma inh inconclusive
CCC(C)C(=O)Nc1nccs1 (stereo not drawn)	Gal4-VP16 FLuc 17.8µM, SW480 rerep 1.46µM, BCR signal inh inconclusive, RORgamma inh 5.62µM
Cc1ccc(NC(=O)CSc2nnc(-c3ccco3)o2)c(C)c1	none
Fc1ccccc1-c1nnc2n1N=C(c1ccc(OC(F)F)c(OCC3CC3)c1)CS2	none (no result: Gal4-VP16 FLuc, RORgamma inh)
Oc1ccc(C[C@@H]2CNC(=S)N2CCCCC2CCCCC2)cc1	Gal4-VP16 FLuc inconclusive, MCF10A rerep inconclusive, RORgamma inh 8.9µM
CCN(CC)C(=O)c1cc(C(C)(C)C)c(O)c(C(C)(C)C)c1	BCR signal inh inconclusive, RORgamma inh 10µM
COc1ccc(-c2cn[nH]c2-c2ccc(O)cc2O)cc1OC	none
Cc1cccn2c(=O)c3cc(C(=O)NC4CCCCC4)c(=N)n(CCN4CCOCC4)c3nc12	MCF10A rerep inconclusive, SW480 rerep inconclusive, BCR signal inh inconclusive
Nc1c2c(nc3ccccc13)N(C1CCCCC1)CC2	MCF10A rerep 13µM, SW480 rerep inconclusive
CCc1ccccc1NC(=O)CC(c1ccc(OC)cc1)n1cccc1 (stereo not drawn)	MCF10A rerep inconclusive, BCR signal inh inconclusive
Cc1cc(NC(=O)c2ccc(F)cc2)n(CCOC(=O)c2ccc(F)cc2)n1	RORgamma inh inconclusive
CC(C)(C)c1cc(CCC(=O)NCC2CCCO2)cc(C(C)(C)C)c1O (stereo not drawn)	none
N#CCC(=O)N/N=C/c1c2ccccc2cc2ccccc12	Gal4-VP16 FLuc inconclusive, MCF10A rerep 18.4µM, SW480 rerep inconclusive, BCR signal inh inconclusive, RORgamma inh 11.2µM
O=C(O)c1cc([N+](=O)[O-])ccc1Oc1ccccc1	none (no result: Gal4-VP16 FLuc, BCR signal inh, RORgamma inh)
Cc1cccc2cc3c(N)c(C(=O)N4CCOCC4)sc3nc12	MCF10A rerep 4.1µM, SW480 rerep 3.5µM, BCR signal inh inconclusive
O=C(Nc1ccc2nc(-c3cccs3)c(-c3cccs3)nc2c1)N1CCOCC1	MCF10A rerep 18.4µM, SW480 rerep 23.1µM, BCR signal inh inconclusive
Cc1ccc2cc(C#N)c(SCC(=O)N3CCCc4ccccc43)nc2c1C	none
CSC(=S)N/N=C/c1ccccc1	Gal4-VP16 FLuc 3.2µM, RORgamma inh 1.4µM
CCC(Sc1nc2ccccc2o1)C(=O)O (stereo not drawn)	none
O=C1c2cnc3nc(SCc4ccc(Cl)cc4)nn3c2CC2c3ccccc3CCN12 (stereo not drawn)	MCF10A rerep 3.26µM, SW480 rerep inconclusive, BCR signal inh inconclusive
CCCCc1ccc(NC(=S)N2CCN(c3ncccn3)CC2)cc1	Gal4-VP16 FLuc inconclusive, RORgamma inh 4.5µM
CN(C)c1ccc(-c2nnc(-c3ccc(S(=O)(=O)C(F)F)cc3)o2)cc1	none
CCOc1ccc(NC(=O)CN(C)C(=O)C2CC(=O)N(Cc3ccco3)C2)cc1OCC (stereo not drawn)	none (no result: Gal4-VP16 FLuc, RORgamma inh)
